Test [1] has as its system Wnt5a (protein binding on small-molecule microarray). Put plainly: small molecules binding Wnt5a protein – biophysical, small-molecule microarray, 635/667 nm fluorescence, primary screen (AID 1142).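 Also: fluorescence read at 667 nm with signal to noise per printed feature.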 Conditions: 635 nm fluorescence, higher = more signal.
Test [2] can be described thus: ATP-based viability of Huh7 replicon cells – cell-based, CellTiter-Glo luminescence, basal, 48 h, cytotoxicity control for HCV replication inhibitor project, primary screen (AID 1143).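 Also: Huh7 hepatoma cells carrying a hepatitis C replication reporter with no stimulus; test concentration not given here.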 The settings on record: higher = more signal, called active from +8 up or from −8 down. (In general: In antiviral work, replicon cells carry a viral genome segment that copies itself.)

A short description of test [3]: Pseudomonas biofilm growth suppression – PAO1 strain, BacTiter-Glo luminescence, LB-PBS, primary screen (AID 1144). Conditions: P. aeruginosa PAO1 biofilm, 12 h, higher = more signal.
A short description of test [4]: basal CRE-LacZ reporter activity in PC12 – cell-based, unstimulated, primary screen (AID 1145). The settings on record: no forskolin, luminescence, 4.5 h, higher = more signal, called active from +8 up or from −8 down.
Test [5] is described as follows: forskolin-driven CRE-LacZ activity in PC12 – cell-based, CRE-LacZ reporter, forskolin-stimulated, primary screen (AID 1146).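 Also: PC12 cells with 6xCRE LacZ reporter stimulated by forskolin 10 µM; beta-galactosidase reporter signal reflecting CREB driven transcription.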 Conditions: luminescence, 4.5 h, higher = more signal, called active from +8 up or from −8 down.
Test [6] concerns the target Streptavidin (Streptomyces avidinii) (UniProt P22629). The experiment in a line: compounds binding control protein streptavidin – biophysical, small-molecule microarray, 635/667 nm fluorescence, artefact control for SMM compound annotation, primary screen (AID 1147).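 Also: signal reflects streptavidin binding to arrayed compounds as a control protein.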 Conditions: higher = more signal.
The nature of test [7]: probe aInhba binding on compound microarray – biochemical, small-molecule microarray, 635/667 nm fluorescence, primary screen (AID 1148).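 Also: score merges 667nm spot fluorescence with signal-to-noise for antibody binding to printed compounds.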 The settings on record: higher = more signal.
For test [8], the target named is Torsin-1A (Homo sapiens) (UniProt O14656). The experiment in a line: TOR1A wild-type binding on microarray – cell lysate, small-molecule microarray, lysate, 635/667 nm, primary screen (AID 1149). Conditions: COS7 hTOR1A-WT lysate, 635 nm fluorescence, higher = more signal.
Test [9] shares this target. Put plainly: torsin A mutant lysate binding on microarrays – cell lysate, small-molecule microarray, COS7 lysate, 635/667 nm fluorescence, primary screen (AID 1150).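 Also: score pools 667 nm emission and signal to noise measuring lysate protein binding.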 Conditions: COS7 hTOR1A mutant lysate, 635 nm fluorescence, higher = more signal.
The subject of test [10] is Sonic hedgehog protein (Shh). The experiment in a line: Sonic hedgehog microarray binding compounds – biochemical, small-molecule microarray, 635/667 nm fluorescence, primary screen (AID 1151).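 Also: Shh protein binding to compounds spotted on small-molecule microarray slides; score combines spot fluorescence intensity with signal-to-noise across triplicate slides.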 The settings on record: 635 nm fluorescence, higher = more signal.
Test [11] in a line: optical density shifts of acrAB sulA E. coli – strain DRC41, OD650, 48 h, E. coli filamentation inducer project, primary screen (AID 1152).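 Also: E. coli MC1000 strain DRC41 lacking acrAB efflux pump and sulA.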 Conditions: higher = more signal, called active from +8 up or from −8 down.
Test [12] is described as follows: probe aLefty1 binding on compound microarray – biochemical, small-molecule microarray, 635/667 nm fluorescence, primary screen (AID 1153).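 Also: score merges spot fluorescence with signal-to-noise ratio from the scanned slide images.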 The settings on record: higher = more signal.
Test [13] is described as follows: plasmodial surface anion channel blockers, osmotic lysis – cell-based, P. falciparum Indochina, OD700, 1 h, primary screen (AID 1154). The settings on record: P. falciparum Indochina infected RBC osmotic lysis, higher = more signal, called active from +8 up or from −8 down.
The nature of test [14]: plasmodial surface anion channel blockers, osmotic lysis – cell-based, P. falciparum Indochina, OD700, 2 h, primary screen (AID 1155).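 Also: lysis reports solute entry through the parasite surface anion channel PSAC.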 The settings on record: P. falciparum Indochina infected erythrocytes, higher = more signal, called active from +8 up or from −8 down.
The nature of test [15]: changes in parasitized red cell lysis, either direction – P. falciparum Indochina, OD700, 3 h, PSAC antagonist project, primary screen (AID 1156). Conditions: P. falciparum-infected erythrocytes, osmotic lysis, higher = more signal, called active from +8 up or from −8 down.
The nature of test [16]: plasmodial surface anion channel blockers, osmotic lysis – cell-based, P. falciparum Indochina, OD700, 18 h, primary screen (AID 1157). The settings on record: P. falciparum Indochina infected erythrocytes, osmotic lysis OD700, 18 h; higher = more signal, called active from +8 up or from −8 down.
Test [17] in a line: S6 kinase pathway phospho-S6 level changes – cell-based, A549, cytoblot, luminescence, serum-stimulated, primary screen (AID 1158).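 Also: serum-stimulated A549 lung adenocarcinoma cells; signal is phosphorylated S6 detected by cytoblot immunostaining with HRP secondary.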 Conditions: 5 h, higher = more signal.
Test [18] has as its target NADPH oxidase 2 (Homo sapiens) (UniProt P04839). Put plainly: compounds shifting NOX2 Amplex Red fluorescence – cell-based, HEK293-NOX2, PMA-stimulated, NOX inhibitor project, primary screen (AID 1159). Also: test concentration not given here. Conditions: 45 min, higher = more signal, called active from +8 up or from −8 down.
Test [19] has as its target NADPH oxidase 4 (Homo sapiens) (UniProt Q9NPH5). The experiment in a line: compounds shifting NOX4 Amplex Red fluorescence – cell-based, HEK293-NOX4, tetracycline-induced, NOX inhibitor project, primary screen (AID 1160). The settings on record: HEK293-NOX4, Amplex Red H2O2 fluorescence, 45 min; higher = more signal, called active from +8 up or from −8 down.
In test [20] the target is NADPH oxidase 5 (Homo sapiens) (UniProt Q96PH1). The experiment in a line: compounds shifting NOX5 Amplex Red fluorescence – cell-based, HEK293-NOX5, NOX inhibitor project, primary screen (AID 1161). Conditions: HEK293-NOX5, ionomycin, 45 min, higher = more signal.

Activity calls are given as the source filed them. Unless noted, no rule for the calls is given here.

NADPH oxidase 2 (Homo sapiens), sequence (P04839 whole entry, looked up): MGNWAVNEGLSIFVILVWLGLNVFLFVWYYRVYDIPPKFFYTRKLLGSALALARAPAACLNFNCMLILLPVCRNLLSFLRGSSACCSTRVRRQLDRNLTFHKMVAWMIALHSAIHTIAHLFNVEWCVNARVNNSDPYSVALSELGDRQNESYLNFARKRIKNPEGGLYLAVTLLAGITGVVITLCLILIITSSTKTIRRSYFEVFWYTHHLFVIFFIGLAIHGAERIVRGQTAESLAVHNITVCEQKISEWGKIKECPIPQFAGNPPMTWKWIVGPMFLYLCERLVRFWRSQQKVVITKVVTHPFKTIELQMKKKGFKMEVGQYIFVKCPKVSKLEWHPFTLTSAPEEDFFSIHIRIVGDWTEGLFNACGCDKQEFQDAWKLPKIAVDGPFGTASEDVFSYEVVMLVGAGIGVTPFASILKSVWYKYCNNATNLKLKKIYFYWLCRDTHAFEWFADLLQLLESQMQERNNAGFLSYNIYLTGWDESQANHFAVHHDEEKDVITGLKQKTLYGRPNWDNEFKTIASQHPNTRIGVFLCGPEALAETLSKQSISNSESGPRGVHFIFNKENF
Torsin-1A (Homo sapiens), sequence (O14656 whole entry, looked up): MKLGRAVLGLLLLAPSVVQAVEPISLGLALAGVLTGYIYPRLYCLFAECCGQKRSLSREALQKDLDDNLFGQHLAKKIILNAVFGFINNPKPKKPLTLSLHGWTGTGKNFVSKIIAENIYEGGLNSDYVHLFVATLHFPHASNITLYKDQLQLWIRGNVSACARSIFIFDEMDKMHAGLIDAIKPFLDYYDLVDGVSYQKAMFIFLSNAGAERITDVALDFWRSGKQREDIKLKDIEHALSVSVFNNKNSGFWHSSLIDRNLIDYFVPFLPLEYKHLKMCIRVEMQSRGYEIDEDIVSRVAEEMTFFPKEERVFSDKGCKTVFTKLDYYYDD
NADPH oxidase 4 (Homo sapiens), sequence (Q9NPH5 whole entry, looked up): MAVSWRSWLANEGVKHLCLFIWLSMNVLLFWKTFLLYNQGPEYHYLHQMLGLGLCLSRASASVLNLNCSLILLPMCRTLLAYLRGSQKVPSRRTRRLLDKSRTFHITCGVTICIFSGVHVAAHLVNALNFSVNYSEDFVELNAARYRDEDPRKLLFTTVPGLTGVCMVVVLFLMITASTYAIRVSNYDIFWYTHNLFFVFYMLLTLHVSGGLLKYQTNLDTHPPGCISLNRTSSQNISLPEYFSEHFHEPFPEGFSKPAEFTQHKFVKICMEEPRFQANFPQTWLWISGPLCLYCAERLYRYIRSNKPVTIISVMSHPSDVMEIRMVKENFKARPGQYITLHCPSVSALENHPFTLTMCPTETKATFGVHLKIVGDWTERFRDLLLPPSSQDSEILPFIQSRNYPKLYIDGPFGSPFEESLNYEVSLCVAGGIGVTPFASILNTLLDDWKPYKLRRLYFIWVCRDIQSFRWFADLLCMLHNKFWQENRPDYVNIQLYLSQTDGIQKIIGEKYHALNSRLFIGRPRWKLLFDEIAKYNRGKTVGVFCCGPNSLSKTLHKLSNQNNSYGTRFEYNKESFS
NADPH oxidase 5 (Homo sapiens), sequence (Q96PH1 whole entry, looked up): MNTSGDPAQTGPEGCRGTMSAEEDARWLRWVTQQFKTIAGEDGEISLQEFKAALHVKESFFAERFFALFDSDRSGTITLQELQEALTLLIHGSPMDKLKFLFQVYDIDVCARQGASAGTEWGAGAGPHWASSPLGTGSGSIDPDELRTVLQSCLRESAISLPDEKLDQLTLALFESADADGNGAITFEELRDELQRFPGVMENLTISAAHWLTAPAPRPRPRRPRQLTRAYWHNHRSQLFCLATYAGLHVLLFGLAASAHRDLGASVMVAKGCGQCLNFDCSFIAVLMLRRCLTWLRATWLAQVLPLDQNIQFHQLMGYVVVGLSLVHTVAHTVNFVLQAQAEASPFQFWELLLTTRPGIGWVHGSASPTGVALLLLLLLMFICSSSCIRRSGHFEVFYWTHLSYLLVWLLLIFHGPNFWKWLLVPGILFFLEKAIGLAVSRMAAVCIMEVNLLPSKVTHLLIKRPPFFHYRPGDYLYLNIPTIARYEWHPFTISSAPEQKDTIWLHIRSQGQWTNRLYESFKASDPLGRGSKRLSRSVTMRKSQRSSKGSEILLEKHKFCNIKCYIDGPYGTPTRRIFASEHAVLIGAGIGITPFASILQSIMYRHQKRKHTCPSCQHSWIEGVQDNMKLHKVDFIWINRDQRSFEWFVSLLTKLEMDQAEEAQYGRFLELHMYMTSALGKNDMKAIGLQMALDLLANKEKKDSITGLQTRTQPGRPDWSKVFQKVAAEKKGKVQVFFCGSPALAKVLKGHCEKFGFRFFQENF
Streptavidin (Streptomyces avidinii), sequence (P22629 whole entry, looked up): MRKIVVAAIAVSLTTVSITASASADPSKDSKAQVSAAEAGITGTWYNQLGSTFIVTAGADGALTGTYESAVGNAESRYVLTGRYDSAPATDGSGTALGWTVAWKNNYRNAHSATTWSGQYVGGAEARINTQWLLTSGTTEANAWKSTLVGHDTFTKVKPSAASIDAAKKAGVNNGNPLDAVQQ

As for `COCCNC(=O)OCC1CCCC2(CC(OC(=O)NCc3cccc4ccccc34)CC(CCC(=O)N[C@@H](C)C(=O)OC)O2)O1` (stereo not given in full), the composite z-score in test [1] is 0.278; in test [6], 0.403; in [7] it was -0.157; in the test with Torsin-1A (Homo sapiens) [8], 0.413; with Torsin-1A (Homo sapiens) [9], 0.41; in [10], 0.971. The composite z-score in test [12] is -0.198. For the same molecule, the z-score in test [2] is -0.862 (inactive); in test [3] it was -0.496 (inactive); in test [4], 0.376 (inactive); in [5], 1.47 (inactive); in test [11], 0.434 (inactive); in test [13], -1.58 (inactive). The z-score in [14] is -0.523 (inactive); in [15], -1.28 (inactive); in test [16], 0.174 (inactive); in test [17] it was -0.582; in [18] it was -0.155 (inactive); in [19] it was 1.49 (inactive). For the same molecule, the z-score in test [20] amounted to 2.08.

Turning to `C[C@H]1CC[C@H]2C(=O)N[C@H](Cc3ccccc3)C(=O)N2[C@@H]1c1ccccc1`, the composite z-score in [1] was 0.132; in test [6], 0.119; in test [7], -0.233; in the test with Torsin-1A (Homo sapiens) [8], 0.345; with Torsin-1A (Homo sapiens) [9], 0.52; in test [10] it was 0.401. Further, in test [12], the composite z-score is -0.108. For the same molecule, the z-score was 0.21 (inactive) in test [2]; 0.108 (inactive) in [3]; -0.072 (inactive) in test [4]; 0.901 (inactive) in test [5]; 0.584 (inactive) in [11]; -0.189 (inactive) in test [13]. The z-score was 0.405 (inactive) in test [14]; -0.304 (inactive) in test [15]; 0.294 (inactive) in test [16]; -0.0623 in [17]; 0.727 (inactive) in [18]; -0.32 (inactive) in test [19]. The z-score in test [20] was -0.119.

Regarding `CCN1C(=O)[C@H]2[C@H]3[C@H](O)[C@H](O)CC(=NOC[C@@H](O)[C@H]4O[C@@H]5OC(C)(C)O[C@@H]5[C@H]4O)[C@@H]3CC[C@H]2C1=O`, the composite z-score in [1] was -0.0165; in [6], 0.245; in test [7] it was -0.246; in the test with Torsin-1A (Homo sapiens) [8] it was 0.382; with Torsin-1A (Homo sapiens) [9] it was 0.205; in [10] it was 0.374. In [12], the composite z-score turned out to be 0.0445. The z-score in test [2] was 0.297 (inactive); in test [3], 0.685 (inactive); in test [4], -0.975 (inactive); in [5], -0.799 (inactive); in test [11] it was -0.352 (inactive); in test [13], 0.158 (inactive). Moreover, the z-score in test [14] was 0.196 (inactive); in [15], 0.151 (inactive); in [16], 0.318 (inactive); in test [17], -0.102; in [18], -0.842 (inactive); in test [19], 0.162 (inactive). Also, the z-score in [20] came to 0.953.

For `CC(=O)OC[C@H]1O[C@H](CC=NOC(C)CN2CCCc3nc(C)c(C)cc32)C=C[C@@H]1OC(C)=O` (stereo not given in full), the composite z-score is 0.417 in test [1]; -0.0656 in [6]; -0.0221 in [7]; 1.19 with Torsin-1A (Homo sapiens) [8]; -0.0919 with Torsin-1A (Homo sapiens) [9]; 1.1 in test [10]. The molecule further showed a composite z-score in test [12] of -0.0222. Also, the z-score in test [2] is 0.169 (inactive); in [3] it was 0.649 (inactive); in test [4], -0.961 (inactive); in [5], 0.0009 (inactive); in test [11], 0.134 (inactive); in [13] it was 1.3 (inactive). The z-score is 0.674 (inactive) in test [14]; 0.594 (inactive) in [15]; 0.588 (inactive) in [16]; -0.597 in test [17]; -2.12 (inactive) in test [18]; -2.2 (inactive) in test [19]. The z-score in test [20] was -0.898.

Values taken from PubChem BioAssay.
